# CYP2C19 act: increases human CYP2C19 enzyme activity | recombinant CYP2C19, luciferin-H EGE luminescence; active compounds read high; 0 = fully inhibited enzyme, 1 = untreated enzyme | 96,000 tested, under 10 active | P33261 | activation factor at 5 µM;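 active means activation factor of at least 2 at 5 µM in the primary screen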;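 further: 0 = wells with 2.5 mM tranylcypromine and 1 = vehicle-only wells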
# Target sequence (P33261 whole entry, looked up): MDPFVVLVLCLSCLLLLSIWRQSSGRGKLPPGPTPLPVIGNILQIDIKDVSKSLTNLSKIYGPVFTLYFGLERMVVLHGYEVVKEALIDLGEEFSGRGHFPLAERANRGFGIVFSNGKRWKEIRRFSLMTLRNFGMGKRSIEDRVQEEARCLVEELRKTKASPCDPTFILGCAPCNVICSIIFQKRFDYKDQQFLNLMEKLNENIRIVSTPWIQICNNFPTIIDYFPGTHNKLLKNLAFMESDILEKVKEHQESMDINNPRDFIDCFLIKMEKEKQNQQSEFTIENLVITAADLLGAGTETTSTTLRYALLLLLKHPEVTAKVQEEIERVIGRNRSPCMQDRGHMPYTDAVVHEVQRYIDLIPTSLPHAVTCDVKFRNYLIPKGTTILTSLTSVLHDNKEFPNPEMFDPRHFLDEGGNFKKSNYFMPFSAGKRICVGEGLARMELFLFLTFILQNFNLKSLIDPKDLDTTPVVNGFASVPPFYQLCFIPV
# PostGolgi yeast: growth inhibition of a yeast mutant, post-Golgi transport screen | post-Golgi transport phenotypic cell assay | inhibition, % at 10 µM | 0.9% of 98,000 active | AID 739;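 further: yeast cells grown in 1536-well plates; yeast grown about 18 h at 30C before absorbance read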
# CYP2C9 inh: inhibitors of human CYP2C9 | P11712 | CYP2C9 Supersomes, luciferin-H conversion, luminescence | inhibition, % at 5 µM | 20% of 96,000 active;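 active means blocking of liver enzyme CYP2C9 beyond about 50% at 5 µM, limit read from the data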
# PostGolgi ctrl: yeast control strain growth, post-Golgi counter-screen; AID 738; 5% of 98,000 active; inhibition, % at 10 µM; efflux-deficient yeast background strain, growth absorbance A615, 16 h
# CYP2C9 activ: CYP2C9 (human) activation; 1.4% of 96,000 active; AID 1024; activation factor at 5 µM; recombinant CYP2C9, luciferin-H conversion, luminescence; active compounds read high; factor 1 = untreated enzyme, 0 = blocked; P11712;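 active means activation factor of 2 or more for CYP2C9 at a 5 µM dose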;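 further: 0 = sulfaphenazole-blocked wells and 1 = vehicle-only wells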
# CYP2C19 inh: inhibitors of human CYP2C19. P33261. 21% of 96,000 active. CYP2C19 Supersomes, luciferin-H EGE luminescence, 30 min. inhibition, % at 5 µM;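 active means CYP2C19 inhibition above a set limit at 5 µM in the primary screen, cut at about 50% in these data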;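 further: plate controls were negative control wells for no effect and 2.5 mM tranylcypromine positive control for full effect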
# Starred values were filed as active, the others as inactive; . = no result shown. This is a sample that favours compounds with a hit; in the whole collection about 32% have one here. Unless noted, no stated cut-off is given here; in the data, active means inhibition above about 30%; inactive means the rest.
SMILES,CYP2C19 act,PostGolgi yeast,CYP2C9 inh,PostGolgi ctrl,CYP2C9 activ,CYP2C19 inh
Cc1ccc(Cl)cc1N1CCN(C(=O)C2CCN(S(=O)(=O)c3c(C)nn(C)c3C)CC2)CC1,0.6,2,-76,41*,1.8,35
CCC(c1nnnn1Cc1ccco1)N1CCN(c2cc(Cl)ccc2C)CC1 (stereo not given),0.8,4,59*,56*,0.4,19
Cc1ccc(C(=O)N/C(=C/c2ccco2)C(=O)Nc2cccc(C)c2)cc1,0.5,-8,90*,-6,0.1,51*
CCOC(=O)C1CCCN(C(=O)Cc2c(F)cccc2Cl)C1 (stereo not given),0.3,35*,43,-3,0.6,67*
CCn1c(Cn2nnc(-c3ccccc3)n2)nnc1SCC(=O)Nc1ccc(N(C)C)cc1,0.7,-3,5,3,1,31
COc1ccc2nc(Nc3nc(CSc4nnnn4-c4ccccc4)cc(=O)[nH]3)nc(C)c2c1,0.7,12,22,23,0.8,29
CCN(CC)S(=O)(=O)c1ccc(-c2nnc(SCc3nnc(-c4ccccc4)o3)o2)cc1,0.5,3,15,-4,0.8,46
CS(=O)(=O)N1CCN(C(=O)c2c(F)cccc2F)CC1,0.9,-1,-12,-5,1.1,14
Cc1cccc(C)c1N1CCN(S(=O)(=O)c2ccc(F)cc2)CC1,0,-1,93*,21,0.1,97*
Cc1nc2ccc3nc(NC(=O)c4ccc5c(c4)OCCO5)sc3c2s1,1,12,10,3,0.9,0
O=c1c2c3c(sc2n2cnnc2n1Cc1ccccc1)CN(Cc1ccccc1)CC3,0.3,.,74*,.,0.3,66*
O=C(C1CCN(S(=O)(=O)c2cccc3cccnc23)CC1)N1CCN(c2ccccn2)CC1,0.9,-5,48,2,0.5,7
O=c1[nH]c2cc3c(cc2cc1CN(CCc1ccccc1)Cc1nnnn1C1CCCC1)OCCO3,0.7,-9,39,-1,0.6,35
COc1cc(S(=O)(=O)N(Cc2cccnc2)Cc2ccco2)ccc1-n1cnnn1,0.5,0,5,2,0.9,48
COc1ccc(OC)c(NC(=O)Nc2ccccc2C)c1,0.3,24,29,14,0.7,67*
O=C(CC(c1ccccc1)c1cc(Cl)ccc1O)N1CCOCC1 (stereo not given),1.1,-4,-13,-10,1.1,-14
O=C(NNC1CC(=O)N(c2ccc3c(c2)OCCO3)C1=O)c1ccccc1 (stereo not given),0.9,-5,6,-4,0.9,6
COc1cc(S(=O)(=O)N(C)C)ccc1F,.,-5,.,11,.,.
OCCN1CCN(c2ncnc3c2sc2nc(N4CCOCC4)c4c(c23)CCC4)CC1,0.2,0,79*,10,0.2,84*
CCCn1c(N2CCN(C(=O)N3CCCCC3)CC2)nc2ccccc21,0.5,2,-44,6,1.4,46
Cc1cccc(S(=O)(=O)Nc2nc3ccccc3nc2NCc2ccco2)c1,0.7,-2,95*,14,0,26
CCCCn1c(SCC(=O)NCc2ccccc2)nc2ccc(N3CCOCC3)cc2c1=O,0.7,-5,74*,35*,0.3,34
O=C(NCCN1CCN(c2ccccc2)CC1)C1CCN(S(=O)(=O)c2cccs2)CC1,0.9,2,15,11,0.9,12
CCn1c(SCC(=O)Nc2cc(F)ccc2C)nnc1-c1ccccc1O,0.1,-8,81*,0,0.2,95*
CCOC(=O)C1CCN(C(=O)CC(NS(=O)(=O)c2ccc(OC)cc2)C(C)C)CC1 (stereo not given),1,-1,1,8,1,2
SMILES,CYP2C19 act,PostGolgi yeast,CYP2C9 inh,PostGolgi ctrl,CYP2C9 activ,CYP2C19 inh
O=C(Nc1cccc(Cl)c1)c1ccncc1,0.3,-3,25,13,0.7,68*
CN1CCC(OC(=O)COc2ccc(C(C)(C)C)cc2)CC1,0.9,4,4,-1,1,6
Cc1ccccc1NC(=O)CSCC(=O)Nc1ccccc1C,0.3,-1,40,8,0.6,72*
Cc1c(C(=O)NCCc2ccccc2)oc2ccc(S(=O)(=O)N3CCC4(CC3)OCCO4)cc12,0.4,-11,87*,11,0.1,63*
CCOC(=O)c1cnc2ccc(OCC)cc2c1N1CCN(c2ccccc2OC)CC1,0.2,0,94*,59*,0.1,77*
Cc1ncsc1C(=O)Nc1nc2c(s1)CCCC2,0.3,1,19,12,0.8,66*
